Source: PubChem BioAssay (EPA / NIEHS)
Activity calls are given as the source filed them. Rule for the calls: active = hit-call score of the fitted dose curve at least 0.9, where 1 is the maximum; inactive = score below 0.9.

How the values were obtained:
[1] = BSK_3C_SRB: Viability Assessment in the BioMAP Diversity Plus: 3C Assay (AID 2283023); conditions: primary human endothelial cells (HUVEC);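 note: fitted both ways against DMSO so a hit may be signal rise or drop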
Summary of the method: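 Primary human umbilical vein endothelial cells in the 3C system were read 24 h after compound dosing. Total protein was stained with 0.1% sulforhodamine B after 10% TCA fixation and read at 560 nm, with bidirectional fitting against DMSO as baseline.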

[2] = read-out: Matrix Metallopeptidase 1 (MMP1), MMP1 (gene 4312); assay: BSK_BE3C_MMP1: BioMAP Diversity Plus: BE3C Assay for Matrix Metallopeptidase 1 (MMP1) Biomarker Activity (AID 2283024); conditions: primary human bronchial epithelial cells; actives raise or lower the signal
Summary of the method: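 ELISA measurement of MMP-1 after 24 h compound exposure of primary human bronchial epithelial cells. Changes in either direction fitted relative to DMSO; parallel SRB staining checked overt cytotoxicity.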

[3] = BSK_3C_Vis: BioMAP Diversity Plus: 3C Assay for Morphology Visualization (AID 2283025); conditions: primary human endothelial cells (HUVEC);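 note: fitted both ways so gain or loss versus DMSO counts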
Summary of the method: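 Light-microscopy visualization of HUVEC cultures at 24 h post-treatment, with DMSO as baseline for bidirectional fitting.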

[4] = read-out: Pselectin, SELP (gene 6403); assay: BSK_4H_Pselectin: BioMAP Diversity Plus: 4H Assay for Pselectin Biomarker Activity (AID 2283026); conditions: primary human endothelial cells (HUVEC); actives raise or lower the signal
Summary of the method: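 ELISA of surface P-selectin on HUVEC, 24 h after dosing, with parallel SRB staining (0.1% after 10% TCA fixation, 560 nm) for overt cytotoxicity. Activity fitted in both directions relative to DMSO.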

[5] = BSK_4H_SRB: Viability Assessment in the BioMAP Diversity Plus: 4H Assay (AID 2283027); conditions: primary human endothelial cells (HUVEC);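 note: cells exposed to compound for 24 h before staining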
Summary of the method: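 Cytotoxicity readout: sulforhodamine B (0.1%) staining of total protein after 10% TCA fixation, measured at 560 nm in human umbilical vein endothelium at 24 h. DMSO set the baseline; fitting was bidirectional.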

[6] = BSK_BE3C_SRB: Viability Assessment in the BioMAP Diversity Plus: BE3C Assay (AID 2283028); conditions: primary human bronchial epithelial cells
Summary of the method: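 Human primary bronchial epithelial cells were exposed to test chemicals for 24 h. Total protein in parallel cultures was then measured by staining with 0.1% sulforhodamine B after 10% TCA fixation, with absorbance read at 560 nm. Activity was fitted bidirectionally against DMSO.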

[7] = read-out: Thrombomodulin, THBD (gene 7056); assay: BSK_3C_Thrombomodulin: BioMAP Diversity Plus: 3C Assay for Thrombomodulin Biomarker Activity (AID 2283029); conditions: primary human endothelial cells (HUVEC); actives raise or lower the signal
Summary of the method: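 ELISA measurement of thrombomodulin on HUVEC surface 24 h after chemical dosing; activity fitted in both directions relative to DMSO vehicle.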

[8] = read-out: Urokinase-type plasminogen activator receptor (uPAR), PLAUR (gene 5329); assay: BSK_4H_uPAR: BioMAP Diversity Plus: 4H Assay for Urokinase-type plasminogen activator receptor (uPAR) Biomarker Activity (AID 2283030); conditions: primary human endothelial cells (HUVEC); actives raise or lower the signal
Summary of the method: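 Primary human umbilical vein endothelial cells were exposed to chemical for 24 h before cell-surface uPAR was quantified by ELISA. Activity was fitted bidirectionally against the DMSO negative control baseline.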

[9] = read-out: Vascular endothelial growth factor receptor 2 (Homo sapiens) (UniProt P35968); assay: BSK_4H_VEGFRII: BioMAP Diversity Plus: 4H Assay for Vascular endothelial growth factor receptor 2 (VEGFR2) Biomarker Activity (AID 2283031); conditions: primary human endothelial cells (HUVEC); actives raise or lower the signal
Summary of the method: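 Primary human umbilical vein endothelial cells in the BioMAP 4H system were dosed with test chemical, and 24 h later VEGFRII was measured by ELISA. Activity was fitted bidirectionally against DMSO as negative control and baseline.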

[10] = read-out: Human Leukocyte Antigen - DR isotype (HLADR), HLA-DRA (gene 3122); assay: BSK_BE3C_HLADR: BioMAP Diversity Plus: BE3C Assay for Human Leukocyte Antigen - DR isotype (HLADR) Biomarker Activity (AID 2283032); conditions: primary human bronchial epithelial cells; actives raise or lower the signal
Summary of the method: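 Cell-surface HLA-DR ELISA readout at 24 h after dosing in the BE3C primary human lung bronchial epithelial system; gain or loss of signal against DMSO, with parallel sulforhodamine B staining of total protein for overt cytotoxicity.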

[11] = read-out: Vascular cell adhesion molecule 1 (VCAM1), VCAM1 (gene 7412); assay: BSK_4H_VCAM1: BioMAP Diversity Plus: 4H Assay for Vascular cell adhesion molecule 1 (VCAM1) Biomarker Activity (AID 2283033); conditions: primary human endothelial cells (HUVEC); actives raise or lower the signal;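 note: cell-surface VCAM-1 protein measured by ELISA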
Summary of the method: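 VCAM-1 ELISA read 24 h after chemical dosing of HUVEC in the BioMAP 4H system, with gain or loss of signal fitted relative to DMSO. Parallel SRB staining (560 nm) checked overt cytotoxicity.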

[12] = read-out: Interferon-gamma inducible Protein 10 (IP10), CXCL10 (gene 3627); assay: BSK_BE3C_IP10: BioMAP Diversity Plus: BE3C Assay for Interferon-gamma inducible Protein 10 (IP10) Biomarker Activity (AID 2283034); conditions: primary human bronchial epithelial cells; actives raise or lower the signal
Summary of the method: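 IP-10 quantified by ELISA in human primary bronchial epithelial cell cultures at 24 hours post-dosing. Gain or loss of signal fitted relative to DMSO; parallel SRB staining assessed overt cytotoxicity.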

[13] = read-out: Monokine induced gamma interferon (MIG), CXCL9 (gene 4283); assay: BSK_BE3C_MIG: BioMAP Diversity Plus: BE3C Assay for Monokine induced gamma interferon (MIG) Biomarker Activity (AID 2283035); conditions: primary human bronchial epithelial cells; actives raise or lower the signal
Summary of the method: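 hu bronchial epithelial 1° cells, 24 h cpd; MIG by ELISA; bidirectional fit, DMSO = baseline.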

[14] = read-out: Transforming growth factor beta 1 (TGFb1), TGFB1 (gene 7040); assay: BSK_BE3C_TGFb1: BioMAP Diversity Plus: BE3C Assay for Transforming growth factor beta 1 (TGFb1) Biomarker Activity (AID 2283036;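 note: TGF-b1 protein level measured by ELISA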); conditions: primary human bronchial epithelial cells; actives raise or lower the signal
Summary of the method: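 ELISA readout of TGF-b1 from human lung bronchial epithelial primary cells, taken 24 h post-treatment. Gain or loss of signal fitted relative to DMSO baseline, with parallel SRB staining for overt cytotoxicity.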

[15] = read-out: Plasminogen activator inhibitor-1 (PAI1), SERPINE1 (gene 5054); assay: BSK_BE3C_PAI1: BioMAP Diversity Plus: BE3C Assay for Plasminogen activator inhibitor-1 (PAI1) Biomarker Activity (AID 2283037); conditions: primary human bronchial epithelial cells; actives raise or lower the signal
Summary of the method: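 PAI-1 was measured by ELISA in human primary bronchial epithelial cultures 24 h after chemical dosing, with cytotoxicity checked by SRB total-protein staining in parallel cultures. Activity was fitted in both directions relative to DMSO.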

[16] = read-out: urokinase plasminogen activator (uPA), PLAU (gene 5328); assay: BSK_BE3C_uPA: BioMAP Diversity Plus: BE3C Assay for urokinase plasminogen activator (uPA) Biomarker Activity (AID 2283038); conditions: primary human bronchial epithelial cells; actives raise or lower the signal;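 note: uPA protein level quantified by ELISA in cell cultures; uPA read one day after compound addition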
Summary of the method: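 Human primary bronchial epithelial cells were exposed to chemical for 24 h, then uPA levels were measured by ELISA. Responses were fitted bidirectionally against DMSO as negative control and baseline. Parallel SRB staining of total protein gauged overt cytotoxicity.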

[17] = read-out: Urokinase-type plasminogen activator receptor (uPAR), PLAUR (gene 5329); assay: BSK_BE3C_uPAR: BioMAP Diversity Plus: BE3C Assay for Urokinase-type plasminogen activator receptor (uPAR) Biomarker Activity (AID 2283039); conditions: primary human bronchial epithelial cells; actives raise or lower the signal;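 note: cells exposed to compound for one day before measurement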
Summary of the method: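 uPAR levels were measured by ELISA after 24 h compound treatment of primary human bronchial epithelial cells, fitted in both directions relative to DMSO. Parallel SRB staining served as the cytotoxicity read-out.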

[18] = read-out: Interleukin-6 (IL6), IL6 (gene 3569); assay: BSK_CASM3C_IL6: BioMAP Diversity Plus: CASM3C Assay for Interleukin-6 (IL6) Biomarker Activity for (AID 2283040); conditions: primary human coronary artery smooth muscle cells; actives raise or lower the signal
[19] = read-out: Tissue plasminogen activator (tPA), PLAT (gene 5327); assay: BSK_BE3C_tPA: BioMAP Diversity Plus: BE3C Assay for Tissue plasminogen activator (tPA) Biomarker Activity (AID 2283041); conditions: primary human bronchial epithelial cells; actives raise or lower the signal;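 note: tPA level quantified by ELISA one day after compound addition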
Summary of the method: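 tPA measured by ELISA 24 h after dosing human primary bronchial epithelial cells (BE3C system). Changes in either direction were fitted against DMSO. Parallel cultures were stained with SRB to flag overt cytotoxicity.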

[20] = read-out: Interleukin-8 (IL8), CXCL8 (gene 3576); assay: BSK_CASM3C_IL8: BioMAP Diversity Plus: CASM3C Assay for Interleukin-8 (IL8) Biomarker Activity (AID 2283042); conditions: primary human coronary artery smooth muscle cells; actives raise or lower the signal;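 note: IL-8 protein level quantified by ELISA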

Measured: outcome

C/C=C/c1ccc(OC)cc1
inactive: all assays above

CCCCOC(=O)CCCCC(=O)OCCCC
inactive: all assays above

O=C(O)CC(O)(CC(=O)O)C(=O)O
not listed: [16]
inactive: all other assays above

CC1(C)C(=O)NC(=O)N1CO
not listed: [16]
inactive: all other assays above

O=C(O)CN(CC(=O)O)CC(=O)O
not listed: [16]
inactive: all other assays above

O=C1CCCCC1
not listed: [9]
inactive: all other assays above

O=C(O)c1[nH]n(-c2ccc(S(=O)(=O)O)cc2)c(=O)c1N=Nc1ccc(S(=O)(=O)O)cc1
inactive: all assays above
